Several values for one entry are separate records, joined by “and”; a condition that tells them apart may be missing. Identical values can stand only once. Results filed as inconclusive are left out. The source holds several records for some structures; these can differ, active in one and inactive in another. Activity calls are given as the source filed them. Unless noted, calls come from the whole dose curve; as a rule, active = well fitted curve in the direction sought with a large enough effect in the repeat runs; inconclusive = weak or mixed curves; inactive = no such curve, though single readings can be large; an effect the other way counts as inactive or inconclusive.
What was measured:
[1] = qHTS assay to identify aromatase inhibitors - cell viability counter screen (AID 743084);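 note: cells stimulated with testosterone during compound exposure; nearly all actives have a fitted effect of over 55% in size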; note: potency is the fitted concentration of half-maximal effect
[2] = molecular target: Aryl hydrocarbon receptor (Homo sapiens) (UniProt P35869); assay: qHTS assay to identify small molecule that activate the aryl hydrocarbon receptor (AhR) signaling pathway (AID 743085); note: nearly all actives have a fitted effect of over 15% in size; note: potency is the fitted concentration of half-maximal effect;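 for activation: HG2L7.5c1 human HepG2 liver cells with stably integrated DRE-driven firefly reporter; series mostly up to about 70 µM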
Sequence of Aryl hydrocarbon receptor (Homo sapiens) (P35869 whole entry, looked up): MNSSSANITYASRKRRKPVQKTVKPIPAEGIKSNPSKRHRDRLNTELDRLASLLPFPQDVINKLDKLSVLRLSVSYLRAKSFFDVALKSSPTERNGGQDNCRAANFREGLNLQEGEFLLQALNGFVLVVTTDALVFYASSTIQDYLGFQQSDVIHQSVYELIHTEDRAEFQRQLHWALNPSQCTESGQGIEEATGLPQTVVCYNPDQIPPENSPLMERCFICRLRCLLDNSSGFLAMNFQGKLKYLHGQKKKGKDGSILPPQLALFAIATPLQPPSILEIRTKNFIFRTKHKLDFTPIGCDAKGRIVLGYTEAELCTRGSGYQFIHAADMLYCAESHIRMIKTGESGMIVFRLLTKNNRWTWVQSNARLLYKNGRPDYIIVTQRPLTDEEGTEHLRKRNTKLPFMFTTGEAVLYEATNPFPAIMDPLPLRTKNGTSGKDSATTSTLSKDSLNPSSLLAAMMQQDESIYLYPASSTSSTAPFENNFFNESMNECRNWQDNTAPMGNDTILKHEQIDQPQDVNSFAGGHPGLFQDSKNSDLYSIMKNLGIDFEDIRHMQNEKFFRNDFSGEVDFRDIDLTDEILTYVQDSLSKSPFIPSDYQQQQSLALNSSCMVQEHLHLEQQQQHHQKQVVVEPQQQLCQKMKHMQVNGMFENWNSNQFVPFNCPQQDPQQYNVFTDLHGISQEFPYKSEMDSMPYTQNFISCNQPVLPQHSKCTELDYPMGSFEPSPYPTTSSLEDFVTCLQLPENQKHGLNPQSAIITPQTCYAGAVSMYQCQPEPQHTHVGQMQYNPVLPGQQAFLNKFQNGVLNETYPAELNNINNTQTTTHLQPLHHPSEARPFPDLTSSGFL
In short: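 Measured in HG2L7.5c1 cells: CellTiter-Fluor signal (30 min incubation, 37C) for viability, then luciferase luminescence (30 min, room temperature). Compound contact time was 24 h at 37C, following a 5 h pre-incubation.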

[3] = qHTS assay to identify small molecule that activate the aryl hydrocarbon receptor (AhR) signaling pathway - cell viability counter screen (AID 743086); note: nearly all actives have a fitted effect of over 45% in size; note: potency is the fitted concentration of half-maximal effect
In short: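 HepG2-AhR-luc (HG2L7.5c1) cells, 4000/well, were preincubated 5 h at 37C, exposed to compound in qHTS format for 24 hr at 37C, then given CellTiter-Fluor for 30 min; viability was read as fluorescence in the reporter wells.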

[4] = molecular target: Peroxisome proliferator-activated receptor gamma (Homo sapiens) (UniProt P37231); assay: qHTS assay to identify small molecule agonists of the peroxisome proliferator-activated receptor gamma (PPARg) signaling pathway (AID 743094; active = well fitted activation curve with a large enough effect in the signal ratio in the repeat runs, not every such curve was filed as active; the % refers to the signal ratio)
Sequence of Peroxisome proliferator-activated receptor gamma (Homo sapiens) (P37231 whole entry, looked up): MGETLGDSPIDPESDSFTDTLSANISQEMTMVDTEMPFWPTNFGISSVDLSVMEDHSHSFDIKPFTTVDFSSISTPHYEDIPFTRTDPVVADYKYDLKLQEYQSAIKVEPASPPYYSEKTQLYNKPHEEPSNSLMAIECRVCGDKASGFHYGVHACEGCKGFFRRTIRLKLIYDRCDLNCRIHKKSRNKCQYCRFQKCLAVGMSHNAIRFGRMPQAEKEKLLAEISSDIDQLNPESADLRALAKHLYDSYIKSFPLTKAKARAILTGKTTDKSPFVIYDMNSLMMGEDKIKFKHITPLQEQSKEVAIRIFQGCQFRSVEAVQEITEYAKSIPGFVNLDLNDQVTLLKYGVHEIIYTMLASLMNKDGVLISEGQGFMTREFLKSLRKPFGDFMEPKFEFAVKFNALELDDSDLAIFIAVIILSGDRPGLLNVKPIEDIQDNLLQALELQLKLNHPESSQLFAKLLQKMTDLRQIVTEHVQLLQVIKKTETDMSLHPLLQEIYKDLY
In short: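 Agonism was assessed in a beta-lactamase reporter system, HEK293H cells with a stably integrated UAS-bla construct under PPARg control; the 17 h treatment at 37C preceded a 1 h room-temperature FRET substrate read.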

[5] = molecular target: Peroxisome proliferator-activated receptor gamma (Homo sapiens) (UniProt P37231); assay: qHTS assay to identify small molecule antagonists of the peroxisome proliferator-activated receptor gamma (PPARg) signaling pathway (AID 743191; calls by dose curve; note: nearly all actives have a fitted effect of over 30% in size; note: potency is the fitted concentration of half-maximal effect)
In short: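 GeneBLAzer PPARg UAS-bla HEK293H cells carrying a UAS-driven beta-lactamase reporter were plated at 3000 cells/well, preincubated 5 h at 37C, then given compound for 17 h at 37C; LiveBLAzer B/G FRET substrate was read after 1 h at room temperature.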

[6] = qHTS assay to identify small molecule antagonists of the peroxisome proliferator-activated receptor gamma (PPARg) signaling pathway - cell viability counter screen (AID 743194); note: nearly all actives have a fitted effect of over 55% in size; note: potency is the fitted concentration of half-maximal effect
In short: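 PPARg-UAS-bla HEK293H cells were plated, rested 5 h at 37 C, then treated with compounds plus rosiglitazone (50 nM final) for 17 h at 37 C; viability was then read by CellTiter-Glo luminescence after 30 min at room temperature.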

[7] = qHTS assay for small molecule agonists of the antioxidant response element (ARE) signaling pathway (AID 743202; active = well fitted activation curve with a large enough effect in the signal ratio in the repeat runs, not every such curve was filed as active; the % refers to the signal ratio; note: potency is the fitted concentration of half-maximal effect)
In short: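 Steps: seed ARE-bla HepG2 cells (2,000/well); incubate 5 h at 37 C; add compounds by pin tool; incubate 16 h at 37 C; add FRET substrate; read fluorescence after 2 h at RT.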

[8] = qHTS assay for small molecule agonists of the antioxidant response element (ARE) signaling pathway - cell viability counter screen (AID 743203; calls by dose curve; note: nearly all actives have a fitted effect of over 55% in size; note: potency is the fitted concentration of half-maximal effect)
In short: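 ATP content via CellTiter-Glo luminescence served as the viability measure. Cells: ARE-bla HepG2, 2,000 per well. Exposure: 16 hrs, 37C/5% CO2.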

[9] = qHTS assay for small molecule activators of the heat shock response signaling pathway - cell viability counter screen (AID 743209); note: nearly all actives have a fitted effect of over 50% in size; note: potency is the fitted concentration of half-maximal effect
In short: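 Compounds dissolved in DMSO were added to overnight-plated HSE-bla HeLa cells and left 5 h at 37 C. Cell viability was quantified by luminescence using CellTiter-Glo.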

[10] = qHTS assay for small molecule activators of the heat shock response signaling pathway (AID 743210; active = well fitted activation curve with a large enough effect in the signal ratio in the repeat runs, with a control signal flat, not every such curve was filed as active; the % refers to the signal ratio;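 note: HeLa cells with beta-lactamase reporter driven by heat shock elements; series mostly up to about 63 µM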)
In short: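 Activation of heat shock element-controlled beta-lactamase expression is measured in HeLa cells by LiveBLAzer FRET fluorescence, with compound exposure lasting 5 h at 37 C and substrate loading 2.5 h at room temperature.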

Measured: Potency

CCC(=O)O
inactive: all assays above

O=C(O)c1cc(-c2ccccc2)nc2ccccc12
active: [2] 58.4 µM
not listed: [4]
inactive: all other assays above

Cc1ccc(N)c(S(=O)(=O)O)c1
inactive: all assays above

CC1=C(/C=C/C(C)=C/C=C/C(C)=C/CO)C(C)(C)CCC1
active: [7] 61.9 µM and 57.4 µM
inactive and 72.3 µM (active): [1]
not listed: [5] | [10]
inactive: all other assays above

O=C(c1cc(O)c(O)c(O)c1)c1ccc(O)c(O)c1O
active: [1] 34.3 µM | [2] 15.4 µM | [3] 30.5 µM
not listed: [4] | [7]
inactive: all other assays above

Cc1ccc(C(=O)O)o1
not listed: [7]
inactive: all other assays above

CC1COc2ccccc2N1C(=O)C(Cl)Cl (stereo not drawn)
17.2 µM (active) and inactive: [2]
active: [1] 27.3 µM | [5] 24.5 µM | [7] 19.3 µM and 27.3 µM
not listed: [4]
inactive: all other assays above

Nc1nc2ncc(CNc3ccc(C(=O)N[C@@H](CCC(=O)O)C(=O)O)cc3)nc2c(=O)[nH]1
not listed: [5]
inactive: all other assays above

c1ccc2[nH]cnc2c1
inactive: all assays above

CCCCC(CC)COC(=O)/C=C\C(=O)OCC(CC)CCCC (stereo not drawn)
not listed: [7] | [10]
inactive: all other assays above

O=S(=O)(Oc1ccc(Cl)cc1Cl)c1ccccc1
inactive: all assays above

Cn1c([N+](=O)[O-])cnc1COC(N)=O
inactive: all assays above

CC1=C(CC(=O)O)c2cc(F)ccc2/C1=C\c1ccc(S(C)=O)cc1 (stereo not drawn)
active: [2] 13.3 µM and 24.3 µM
not listed: [5] | [7]
inactive: all other assays above

C=C(C#N)C(=O)OCC
not listed: [5]
inactive: all other assays above

NCCNCCNCCNCCN
not listed: [5] | [7]
inactive: all other assays above

O=C(c1ccc(O)cc1)c1ccc(O)cc1O
active: [2] 24.3 µM
not listed: [5] | [7]
inactive: all other assays above

CCCCC/C=C\C/C=C\CCCCCCCC(=O)OC
inactive and 38.9 µM (active): [9]
not listed: [5] | [6]
inactive: all other assays above

Oc1ccc2ccccc2c1N=Nc1ccccc1
active: [1] 30.6 µM and 24.3 µM | [2] 3.06 µM
inactive: [4] | [6] | [8] | [9] | [10]

CCCCC(CC)COC(=O)CCCCCCCC(=O)OCC(CC)CCCC (stereo not drawn)
inactive: [3] | [6] | [7] | [8] | [9] | [10]

CCCCCCCCCC(=O)O
active: [5] 30.9 µM
not listed: [2] | [4]
inactive: all other assays above

ClC1=C(Cl)C(Cl)(Cl)C(Cl)=C1Cl
inactive: [1] | [2] | [3] | [9]
active: [6] 2.2 µM and 3.09 µM | [8] 13.8 µM and 12.2 µM

CNC[C@H](O)[C@@H](O)[C@H](O)[C@H](O)CO
inactive: [3] | [6] | [7] | [8] | [9] | [10]

CC(C)(C)C1CCC(O)CC1 (stereo not drawn)
not listed: [2]
inactive: all other assays above

NC(=O)NNc1ccccc1
not listed: [4] | [5]
inactive: all other assays above

S=c1nc[nH]c2nc[nH]c12
active: [7] 4.74 µM and 7.5 µM | [8] 842 nM
inactive: [1] | [3] | [9] | [10]
inactive and 23.7 µM (active): [2]
